Measurements taken from PubChem BioAssay AID1850 (Southern Research Specialized Biocontainment Screening …, 2009).
About 1,000 (0.32%) of roughly 310,000 compounds were called active. The rule behind the calls is not given here. A selection follows. Measured potencies and affinities stand elsewhere.

Assay: PhoP regulon inhibitors, Salmonella typhi PhoP promoter GFP reporter, confirmatory (AID 1850);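 note: 0% = induced wells with vehicle and 100% = uninduced wells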
Conditions: fluorescence, 4 h, at 50 µM, hits give high values

SMILES	inhibition
Cc1ccc(SCC(=O)OCC(=O)NCCC2=CCCCC2)cc1	9.93% (inactive)
O=C(O)CNC(=O)C1COc2ccccc2O1 (configuration not stated)	8.95% (inactive)
COCCCn1c(C23CC4CC(CC(C4)C2)C3)n[nH]c1=S	-6.32% (inactive)
Fc1ccc(CCNCc2ccc(Br)cc2)cc1	-3.63% (inactive)
C1N2CN3CN1CN(C2)C3	-6.24% (inactive)
O=C(CSc1nnnn1C1CCCC1)N1CCCc2ccccc21	11.7% (inactive)
COc1ccccc1OCCC(=O)OCC(=O)c1[nH]c(C)c(C(C)=O)c1C	10.1% (inactive)
O=C(NCN1CCN(c2ccccc2F)CC1)c1ccccc1	0.63% (inactive)
C/C(=N\NC(=O)C1CC1)c1ccc(Cl)c(Cl)c1	5.7% (inactive)
C[n+]1cccc2c(Br)ccc([O-])c21	4.86% (inactive)
NCC(=O)c1cccc2ccc[n+]([O-])c12	-7.72% (inactive)
O=C(CSc1n[nH]c(=O)[nH]c1=O)c1ccccc1[N+](=O)[O-]	-3.6% (inactive)
CCN(Cc1cc2ccccc2[nH]c1=O)C(=O)c1cccnc1	1.33% (inactive)
COc1ccc(C2(CNC(=O)/C=C\c3ccco3)CCCC2)cc1OC	-2.04% (inactive)
COC(=O)c1ccccc1NC(=S)NC(=O)COc1ccccc1	10.9% (inactive)
CC(C)(C)c1ccc(C(=O)NC(=S)NNC(=O)COc2ccccc2)cc1	-4.42% (inactive)
O=C(COc1ccccc1)NNC(=S)NC(=O)c1ccccc1	12.9% (inactive)
Cc1ccccc1C(=O)NNC(=S)NC(=O)c1ccccc1	-2% (inactive)
CCc1ccc(NC(=S)Nn2cnnc2)cc1	3.78% (inactive)
CCn1cc(C(=O)c2ccccc2)c2ccccc21	-2.86% (inactive)
COc1ccc(/C=C/C(=O)Nc2ccc(-c3nnc4n3CCCCC4)cc2)c(OC)c1	5.23% (inactive)
CC(=O)OC(C(=O)NCc1ccco1)c1ccncc1 (configuration not stated)	-8.42% (inactive)
Cc1c(CCOC(=O)c2ccccc2)sc[n+]1CC(=O)c1ccc(Br)cc1	-8.05% (inactive)
Cc1c(CCOC(=O)CC23CC4CC(CC(C4)C2)C3)sc[n+]1CC(=O)c1ccc(Br)cc1	-0.11% (inactive)
O=C(Nc1nc(-c2cccc([N+](=O)[O-])c2)cs1)c1cccc([N+](=O)[O-])c1C(=O)O	5.24% (inactive)
O=C(NC1CCCCCCC1)C1CCN(S(=O)(=O)N2CCCC2)CC1	11% (inactive)

SMILES	inhibition
O=C(CSc1nc2ccccc2[nH]1)Nc1ccccc1F	-4.68% (inactive)
O=C(CSc1nc2ccccc2[nH]1)Nc1ccc(F)cc1	0.68% (inactive)
Cc1ccc(NS(=O)(=O)c2ccc3c(c2)NC(=O)CCS3)c(Br)c1	1.1% (inactive)
NC(=O)/C=C/C(=O)Nc1ccc(Cl)cc1	5% (inactive)
O=C(/C=C/c1ccccc1)NC(=S)NNC(=O)c1cccnc1	4.06% (inactive)
O=C(/C=C/c1ccc(F)cc1)NC(=S)NC1CCCCC1	2.79% (inactive)
CC(/C=C/c1ccccc1)=N/NC(=O)c1cnccn1	1.54% (inactive)
COc1ccc(/C=C/C(=O)NC(=S)NNC(=O)c2cccnc2)cc1	-4.83% (inactive)
CC(C)NC(=S)NC(=O)/C=C/c1ccc(F)cc1	-3.22% (inactive)
COc1ccc(/C=C/C(=O)NC(=S)NNC(=O)c2cc(OC)c(OC)c(OC)c2)cc1	4.25% (inactive)
NC(=O)c1nsc(C(=O)N(c2ccc3c(c2)OCO3)C(C(=O)NCC2CCCO2)c2ccc(F)cc2)c1N (configuration not stated)	6.99% (inactive)
CSCCC(NS(=O)(=O)c1cc(C(=O)O)ccc1Cl)C(=O)O (configuration not stated)	-1.99% (inactive)
C=CCNC(=O)c1oc2ccc(S(=O)(=O)N3CCCCC3)cc2c1C	0.5% (inactive)
CCN(CC)CCCNC(=O)C1CCN(c2ncnc3c2sc2cccc(F)c23)CC1	3.1% (inactive)
COc1ccc(Nc2nc(NN)nc(Nc3ccc(OC)cc3)n2)cc1	-3.28% (inactive)
COc1c2n(C)ccc3c-2n(c(=O)c1=O)c1ccccc31	17.2% (inactive)
O=S(=O)(NCCSc1ccc(Cl)cc1)c1ccc2c(c1)OCCO2	-8.59% (inactive)
COc1cc(Cl)ccc1OCc1cc(C(=O)N2CCCCCCC2)no1	-27.8% (inactive)
CC1(c2nnc(-c3ccc(F)cc3)o2)CC(c2ccc([N+](=O)[O-])cc2)=NO1 (configuration not stated)	3.35% (inactive)
Fc1ccc(CNCCc2c[nH]c3ccccc23)cc1	11.8% (inactive)
CCNCc1ccc(OCc2ccccc2F)c(OC)c1	-10.1% (inactive)
COc1cc(CNCCCCO)ccc1OCc1ccccc1F	-5.61% (inactive)
COc1cccc(CNCCc2c[nH]c3ccccc23)c1OCc1ccc(F)cc1	-6.02% (inactive)
Cc1cccnc1NC(=O)CCc1nnc2ccc(N3CCC4(CC3)OCCO4)nn12	3.16% (inactive)
Oc1ccc2ccccc2c1CNc1ccc(Br)cn1	-4.93% (inactive)
CC(C)c1nn(-c2cc(C(F)(F)F)ccn2)c(=O)o1	1.48% (inactive)

SMILES	inhibition
CCOC(=O)c1cccc(NC(=O)c2cc(C)nn2-c2ccccc2)c1	8.61% (inactive)
Cc1cccc(C)c1NC(=O)C[n+]1cc(-c2ccccc2)n2c1CCC2	-8.77% (inactive)
Cc1ccc(NC(=O)C[n+]2cc(-c3ccccc3)n3c2CCC3)cc1	10% (inactive)
O=C(C[n+]1cc(-c2ccccc2)n2c1CCC2)Nc1nc(-c2ccccc2)cs1	-3.98% (inactive)
Cc1ccccc1NC(=O)C[n+]1cc(-c2ccccc2)n2c1CCC2	-9.34% (inactive)
O=C(C[n+]1cc(-c2ccc(Cl)cc2)n2c1CCC2)Nc1nc(-c2ccc(F)cc2)cs1	-19% (inactive)
Cc1ccc(NC(=O)C[n+]2cc(-c3ccccc3)n3c2CCC3)c(C)c1	19.1% (inactive)
Cc1ccc(NC(=O)C[n+]2cc(-c3ccc(C)cc3)n3c2CCC3)cc1	14.9% (inactive)
Cc1ccc(-c2c[n+](CC(=O)Nc3ccccc3C)c3n2CCC3)cc1	5.92% (inactive)
Cc1ccc(C(=O)CSc2nc(C)cc(C)c2C(N)=O)cc1	12.8% (inactive)
Cc1ccc(C(=O)N2N=C(c3cccc(NS(C)(=O)=O)c3)CC2c2cccs2)cc1 (configuration not stated)	-10.1% (inactive)
Cc1ccc(Cl)cc1NC(=O)C(=O)N/N=C/c1ccc2c(c1)OCO2	-4.53% (inactive)
COc1cccc(/C=C/C(=O)NCc2ccc(S(N)(=O)=O)cc2)c1	-0.15% (inactive)
CCOC(=O)c1c(NC(=O)Cn2ccsc2=N)sc(C)c1C	14.8% (inactive)
Cc1ccc(CSc2nnc(-c3ccncc3)n2C)cc1	-10.9% (inactive)
O=C(NC1CCCCCC1)c1ccc(Br)o1	-0.61% (inactive)
Cc1cc(NC(=O)CCC(=O)N(CC(=O)NC2CCCC2)c2ccc(Cl)c(Cl)c2)no1	14.6% (inactive)
Cc1cccc(C(=O)NCC(=O)OCC(=O)NC2CCCCCCC2)c1	0.27% (inactive)
Cc1ccc(-c2c[n+](CC(=O)Nc3c(C)cccc3C)c3n2CCC3)cc1	-24.6% (inactive)
O=C(C[n+]1cc(-c2ccc(F)cc2)n2c1CCC2)Nc1nc(-c2ccc(F)cc2)cs1	-2.82% (inactive)
Cc1ccc(-c2c[n+](CC(=O)Nc3nc(-c4ccc(F)cc4)cs3)c3n2CCC3)cc1	-3.86% (inactive)
O=C(C[n+]1cc(-c2ccc(F)cc2)n2c1CCC2)Nc1nc(-c2ccccc2)cs1	0.35% (inactive)
CCOC(=O)C(C)c1ccc2cc(OC)ccc2c1 (configuration not stated)	-2.05% (inactive)
Cc1cc(C)c2c(c1)/C(=N/NC(=O)c1cc(C)oc1C)CCC2	-3.06% (inactive)
CN(C)c1ccnc2sc3c(SCc4ccc(Cl)cc4)ncnc3c12	-7.49% (inactive)
CC(C)n1c(SCc2ccc(Cl)cc2)nc2c1c(=O)[nH]c(=O)n2C	-4.82% (inactive)

SMILES	inhibition
CN(C)CCN(C(=O)c1ccc(S(=O)(=O)N2CCCC2)cc1)c1nc2ccc(Br)cc2s1	0.55% (inactive)
O=C(CC1NCCc2ccccc21)Nc1ccc(Cl)cc1 (configuration not stated)	8.21% (inactive)
O=C(CC1NCCc2ccccc21)Nc1ccccc1 (configuration not stated)	7.99% (inactive)
Cc1cc(NCCO)nc(N2CCOCC2)n1	4.73% (inactive)
Cc1c(Br)cc(C(=O)O)c(C)c1C	7.99% (inactive)
COc1cc(C(=O)Nc2ccc(C)cc2C(NCC(=O)NN)c2ccccc2)cc(OC)c1OC (configuration not stated)	-8.05% (inactive)
O=c1cc(-c2ccccc2)cc(-c2ccccc2)n1CCO	6.95% (inactive)
Nn1c(-c2ccccc2)cc(-c2ccccc2)cc1=O	-2.08% (inactive)
CN(C)c1ccc(/C=[N+](\[O-])C2N(c3ccccc3)C(=S)SC2(C)C)cc1 (configuration not stated)	-5.4% (inactive)
COc1cc(C2c3c(oc4ccccc4c3=O)C(=O)N2CCN2CCOCC2)cc(OC)c1OC (configuration not stated)	-13.4% (inactive)
Clc1ccccc1OCCCn1ccnc1	-8.4% (inactive)
c1ccc2cc(OCCCn3ccnc3)ccc2c1	-0.84% (inactive)
COc1ccc2nc(SCC(=O)Nc3ccccc3C#N)[nH]c2c1	-8.31% (inactive)
Cc1ccc(-n2nc3c(=S)[nH]nc(C)c3c2C)cc1	2.54% (inactive)
COc1cccc(C(=O)Nc2ccc(C(=O)c3ccncc3)cc2)c1	-15.6% (inactive)
CCC(C)NC(=O)CSc1nnc(-c2c[nH]c3ccccc23)o1 (configuration not stated)	7.49% (inactive)
COc1ccc(Nc2cccc3ccccc23)cc1	-1.63% (inactive)
COc1ccc(Nc2ncnc3ccccc23)cc1	-1.42% (inactive)
COc1ccc(OC)c(Nc2c3ccccc3nc3ccccc23)c1	-13.7% (inactive)
COc1ccc(Nc2nc(-c3ccccc3)nc3ccccc23)cc1	6.48% (inactive)
COc1cc(Nc2c3ccccc3nc3ccccc23)cc(OC)c1OC	-7.36% (inactive)
Cc1ccc(O)c(Nc2nc(-c3ccccc3)nc3ccccc23)c1	8.76% (inactive)
Cc1ccc(O)c(Nc2ncnc3ccccc23)c1	3.94% (inactive)
COc1ccccc1Nc1c2c(nc3ccccc13)CCC2	0.56% (inactive)
